Only some compounds are listed: those with a hit (about 3% of all), similar ones and a draw of the others.
VDR inhibitor: Inhibitors of the vitamin D receptor (VDR): qHTS. VDR-SRC2-3 peptide fluorescence polarization, 2 h. Potency, µM, actives largely listed as inhibitors. hit rate 0.93% among 400,000. Vitamin D3 receptor (Homo sapiens), P11473
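FP read-out; VDR + SRC2-3 coactivator peptide; 23 nl compound by pintool; 2 h RT incubation; reagents held at 4 deg C, protected from light.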
PLK1 PBD block: qHTS for Inhibitors of PLK1-PDB (polo-like kinase 1 - polo-box domain): Primary Screen | Serine/threonine-protein kinase PLK1 (Homo sapiens), P53350 | Plk1 PBD binding of FITC phosphopeptide, fluorescence polarization | Potency, µM, hits mostly inhibitors | hit rate 2.8% among 360,000 | AID 720504, 2013; also: series mostly up to about 57 µM; nearly all actives have a fitted effect of over 65% in size
Target sequence (P53350 whole entry, looked up, the tested form may be a part): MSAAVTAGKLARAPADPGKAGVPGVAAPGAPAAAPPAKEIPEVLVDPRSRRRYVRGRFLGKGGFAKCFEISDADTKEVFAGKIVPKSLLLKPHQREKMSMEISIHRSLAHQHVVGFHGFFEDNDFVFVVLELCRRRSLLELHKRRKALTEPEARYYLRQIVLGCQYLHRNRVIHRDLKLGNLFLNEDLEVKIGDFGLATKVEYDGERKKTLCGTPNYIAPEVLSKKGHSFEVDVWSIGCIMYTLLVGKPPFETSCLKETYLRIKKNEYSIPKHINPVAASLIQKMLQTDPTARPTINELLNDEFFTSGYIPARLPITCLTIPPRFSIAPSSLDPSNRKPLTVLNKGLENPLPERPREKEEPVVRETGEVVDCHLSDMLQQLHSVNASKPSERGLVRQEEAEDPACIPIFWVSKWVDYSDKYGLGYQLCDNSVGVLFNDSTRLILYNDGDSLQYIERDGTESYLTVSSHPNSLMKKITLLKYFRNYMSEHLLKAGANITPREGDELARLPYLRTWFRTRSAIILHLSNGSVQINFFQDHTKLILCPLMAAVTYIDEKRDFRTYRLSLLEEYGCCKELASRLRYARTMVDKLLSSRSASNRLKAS
ALOX12 inh: Primary qHTS assay for inhibitors of human arachidonate 12S-lipoxygenase (ALOX12): Round 2; Polyunsaturated fatty acid lipoxygenase ALOX12 (Homo sapiens), P18054; purified 12hLO, xylenol orange hydroperoxide absorbance; Potency, µM (doses to about 108 µM), actives largely listed as inhibitors; hit rate 1.1% among 580,000; AID 1671190, 2021
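Hydroperoxide product was detected by ferrous iron/xylenol orange as the 573 to 405 nm absorbance ratio. Arachidonic acid at 40 uM (final) was turned over for 30 min at room temperature by 150 nM human 12hLO, pH 7.0 Hepes buffer, after 15 min compound preincubation.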
KAT2A inh: qHTS Assay for Inhibitors of GCN5L2 | Histone acetyltransferase KAT2A (Homo sapiens), Q92830 | GCN5L2 HAT assay, ThioGlo1 CoA-SH fluorescence | Potency, µM (doses to about 58.9 µM), usual class: inhibitors | hit rate 0.21% among 390,000 | AID 504327, 2011
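Titration-based screen in which CoA formation is detected via maleimide probe ThioGlo1 (50uM) turning fluorescent on thiol reaction; substrates H3(1-25) 75uM and acetyl-CoA 70uM, GCN5L2 20nM, 20 min incubation at room temperature.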
USP1 UbRho: Inhibitors of USP1/UAF1: Hit Validation in Primary Assay | hit rate 50% among 50 | shares compounds with VDR inhibitor | Potency, µM (highest dose often 56.8 µM), usual class: inhibitors | AID 540327, 2011 | Ub-Rhodamine cleavage, fluorescence kinetic read
VDR confirm: qHTS for Inhibitors of the vitamin D receptor (VDR): Hit Validation in Primary Screen. shares compounds with VDR inhibitor. VDR-coactivator inhibition assay, qHTS confirmation. AID 602199, 2012. Potency, µM, actives largely listed as inhibitors. hit rate 89% among 840
VDR FP fluor: qHTS for Inhibitors of the vitamin D receptor (VDR): Hit Validation using a Fluorescein Assay. VDR-coactivator binding, fluorescein fluorescence polarization. AID 602200, 2012. Potency, µM (titrated, usually from 57.1 µM), most hits filed as inhibitors. shares compounds with VDR inhibitor. hit rate 48% among 840
VDR bla: qHTS for Inhibitors of the vitamin D receptor (VDR): Hit Validation using a Beta-Lactamase Assay; shares compounds with VDR inhibitor; VDR beta-lactamase reporter cells, FRET ratio; cells co-treated with VDR agonist LG190178; Potency, µM (top dose mostly 46.1 µM), hits mostly inhibitors; hit rate 23% among 840; AID 602202, 2012
VDR cytotox: qHTS for Inhibitors of the vitamin D receptor (VDR): Hit Validation using a Cytotoxicity Assay | cytotoxicity counter-screen, cell viability, qHTS | AID 602204, 2012 | hit rate 18% among 840 | shares compounds with VDR inhibitor | Potency, µM (titrated, usually from 48.3 µM), actives largely listed as cytotoxic; also: nearly all actives have a fitted effect of over 75% in size
Large screens that a line does not name were inactive (follow-up assays come after a bar, where shown); ! = a repeat was not active. Calls follow the shape of the dose curve; as a rule, active = well fitted curve in the direction sought with a large enough effect; inconclusive = small, poorly fitted or top-dose-only effect, or another doubt; inactive = no such curve, though single readings can be large; an effect the other way counts as inactive or inconclusive.

Nc1ccc(-c2nc3ccc(-c4nc5ccc(N)cc5[nH]4)cc3[nH]2)cc1	KAT2A inh inconclusive (no result: PLK1 PBD block) | USP1 UbRho inconclusive
O=C(CCc1ncc(-c2ccccc2Cl)o1)NCc1ccncc1	none (no result: VDR inhibitor, PLK1 PBD block, KAT2A inh)
O=C(/C=C/c1ccc([N+](=O)[O-])cc1)c1cccs1	VDR inhibitor inconclusive, PLK1 PBD block inconclusive | VDR confirm inconclusive | VDR FP fluor 7.1µM | VDR bla inconclusive | VDR cytotox inactive
Cc1cccc2c1N(Cc1ccccc1OC(C)C)C(=O)C2=O	none (no result: VDR inhibitor, PLK1 PBD block, KAT2A inh)
Cc1nc2sccn2c(=O)c1CCN1CCC(=C(c2ccc(F)cc2)c2ccc(F)cc2)CC1	VDR inhibitor 79µM!, ALOX12 inh inconclusive, KAT2A inh inconclusive | USP1 UbRho inconclusive
CCOC(=O)c1c(C2COc3ccccc3O2)csc1NC(=O)c1ccco1 (stereo not given)	VDR inhibitor inconclusive, PLK1 PBD block 2.5µM, ALOX12 inh inconclusive | VDR confirm inconclusive | VDR FP fluor 2.2µM | VDR bla inactive | VDR cytotox inactive
Cc1cccc2c1N(Cc1ccccc1OCCC(C)C)C(=O)C2=O	VDR inhibitor 22.4µM (no result: PLK1 PBD block) | VDR confirm 22.4 | VDR FP fluor 10µM | VDR bla inactive | VDR cytotox inactive
Cc1ccc2c(CSc3nncs3)cc(=O)oc2c1C	none (no result: VDR inhibitor, PLK1 PBD block, KAT2A inh)
CCCCS(=O)(=O)c1oc(-c2ccc(F)cc2)nc1S(=O)(=O)c1ccc(C)cc1	VDR inhibitor inconclusive (no result: PLK1 PBD block)
COc1ccccc1NS(=O)(=O)c1cc(NC(=O)Nc2ccccc2)ccc1N1CCCCC1	PLK1 PBD block inconclusive
Cc1ccc(C(c2cc(Cl)c3cccnc3c2O)N2CCN(C)CC2)cc1 (stereo not given)	VDR inhibitor 45µM, PLK1 PBD block 1.5µM, KAT2A inh 32µM (no result: ALOX12 inh) | VDR confirm 19 | VDR FP fluor inconclusive | VDR bla inactive | VDR cytotox inconclusive
COc1ccc(/C=C2/C(=O)N(c3c(F)c(F)c(F)c(F)c3F)N=C2C)cc1	VDR inhibitor 50µM, PLK1 PBD block 6.7µM, ALOX12 inh inconclusive | VDR confirm inconclusive | VDR FP fluor 18µM | VDR bla inactive | VDR cytotox inactive
COc1ccccc1NC(=O)CCCCCN1C(=O)c2cccc([N+](=O)[O-])c2C1=O	none
COc1ccc(NC(C)=O)cc1NC(=O)Cn1ccc2c(Cl)cccc21	none (no result: VDR inhibitor, PLK1 PBD block, KAT2A inh)
CCN(CC)S(=O)(=O)c1ccc(O)c(NS(=O)(=O)c2ccccc2F)c1	VDR inhibitor 79µM, PLK1 PBD block 24µM | VDR confirm 17 | VDR FP fluor inactive | VDR bla inactive | VDR cytotox inactive
Fc1ccc(N=C2NN=C(c3cc(F)ccc3F)CS2)cc1	VDR inhibitor 31.6µM, PLK1 PBD block inconclusive, ALOX12 inh inconclusive | VDR confirm inconclusive | VDR FP fluor inconclusive | VDR bla inactive | VDR cytotox inconclusive
Cn1c(=O)n(-c2cccc(Cl)c2)c(=O)c2sc3ccccc3c21	none (no result: PLK1 PBD block)
CCC1CCCCN1S(=O)(=O)c1ccc(NC(=O)c2nc(S(C)(=O)=O)ncc2Cl)cc1 (stereo not given)	VDR inhibitor 20µM, PLK1 PBD block 12µM, ALOX12 inh inconclusive | VDR confirm 6 | VDR FP fluor 3.2µM | VDR bla 12µM | VDR cytotox 9.2µM
Cc1nc2ccc(C(=O)N(C)Cc3ccc(C(N)=O)cc3)cc2nc1C	none (no result: VDR inhibitor, PLK1 PBD block, KAT2A inh)
CCn1c(SCC(=O)NCc2ccc3c(c2)OCO3)nnc1-c1ccncc1	none
Cc1ccc(-n2nc(N3CCN(S(=O)(=O)c4cccc5nsnc45)CC3)ccc2=O)cc1	none (no result: VDR inhibitor, PLK1 PBD block, KAT2A inh)
